# Compound activity: PubChem BioAssay, Sanford-Burnham Center for Chemical Genomics
# PfGluPho inh = PfG6PD enzyme inhibitors, primary screen, biochemical, fluorescence intensity, uHTS | glucose-6-phosphate dehydrogenase-6-phosphogluconolactonase (Plasmodium falciparum 3D7) | PfGluPho enzyme, NADPH resazurin-diaphorase fluorescence | inhibition, % at 20 µM | 350,000 compounds, 0.78% hits | AID 504690, 2011;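 active = inhibition reaching at least a set limit at 20 µM in the primary screen, cut at about 59% in these data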;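 note: 0% = DMSO wells with substrate and 100% = DMSO wells lacking glucose-6-phosphate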
# NadD inh = inhibitors of S. aureus NadD, primary screen, biochemical, colorimetric, uHTS; Nicotinate-nucleotide adenylyltransferase NadD (Staphylococcus aureus N315); purified NadD enzyme, colorimetric absorbance read-out; inhibition, % at 20 µM; 360,000 compounds, 0.78% hits; AID 602399, 2012; in the data active = inhibition above about 26%
# APOBEC3G inh = APOBEC3G DNA deaminase inhibitors, primary screen, biochemical, fluorescence, single-stranded DNA substrate, uHTS; DNA dC->dU-editing enzyme APOBEC-3G (Homo sapiens), Q9HC16; recombinant A3G, ssDNA deamination FAM/TAMRA fluorescence; inhibition, % at 20 µM; 330,000 compounds, 0.28% hits; AID 493012, 2011;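 active = inhibition of at least 40% at 20 µM, with no more than 30% in the related APOBEC3A deaminase screen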;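 note: plate controls were DMSO wells with A3G for no effect and wells lacking A3G enzyme for full effect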
# Target sequence (Q9HC16 whole entry, looked up): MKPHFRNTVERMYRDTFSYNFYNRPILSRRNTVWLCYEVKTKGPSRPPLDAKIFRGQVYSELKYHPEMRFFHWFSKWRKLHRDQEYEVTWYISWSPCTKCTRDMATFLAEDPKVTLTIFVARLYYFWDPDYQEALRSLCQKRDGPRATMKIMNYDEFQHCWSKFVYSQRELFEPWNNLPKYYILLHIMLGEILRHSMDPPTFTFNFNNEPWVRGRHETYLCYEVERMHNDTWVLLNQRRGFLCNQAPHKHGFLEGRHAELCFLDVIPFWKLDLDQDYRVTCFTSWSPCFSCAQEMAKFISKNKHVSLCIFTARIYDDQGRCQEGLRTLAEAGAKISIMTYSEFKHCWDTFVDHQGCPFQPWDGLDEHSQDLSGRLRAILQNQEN
# A3A deaminase = APOBEC3A ssDNA deaminase inhibitors, primary screen, selectivity assay for APOBEC3G inhibitor project, biochemical, FAM/TAMRA oligo cleavage fluorescence; inhibition, % at 20 µM; recombinant A3A, FAM/TAMRA ssDNA deamination fluorescence; 330,000 compounds, 0.41% hits;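 active = at least 40% inhibition at 20 µM here, with at most 30% in a related deaminase screen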;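 note: plate controls were A3A with DMSO for no effect and wells lacking A3A enzyme for full effect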
# Target sequence (P31941 whole entry, looked up): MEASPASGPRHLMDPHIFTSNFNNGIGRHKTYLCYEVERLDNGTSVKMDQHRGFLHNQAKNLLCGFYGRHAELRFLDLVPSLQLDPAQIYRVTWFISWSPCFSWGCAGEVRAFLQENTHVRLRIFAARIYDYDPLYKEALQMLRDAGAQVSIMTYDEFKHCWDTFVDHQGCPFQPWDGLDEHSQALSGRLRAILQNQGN
# Cardio protect = cardioprotection against H2O2-induced cell death, primary screen, uHTS, H9c2 cells, ATPLite luminescence | H9c2 cardiomyocytes, H2O2 injury protection, 2 h | protection from H2O2 cell death, % at 20 µM | 360,000 compounds, 0.63% hits | AID 588492, 2011;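 active = compounds giving at least 50% protection of heart cells from peroxide-induced death in the single-dose screen, raw or plate-pattern-corrected value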;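 note: 0% = DMSO wells with peroxide and 100% = DMSO wells without peroxide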
# H9c2 TAG inh = inhibitors of triacylglycerol accumulation, primary screen, cell-based, uHTS, fluorescence, H9c2 | 230,000 compounds, 0.66% hits | inhibition, % at 12.5 µM | H9c2 cells, Nile Red lipid (TAG) fluorescence; cells loaded with 200 µM oleic acid;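 active = pattern-corrected inhibition of lipid staining of at least 50% with the nuclear-stain viability signal not falling by more than 50%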;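 note: 0% = DMSO wells and 100% = triacsin C control wells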
# NadD inh conf = inhibitors of S. aureus NadD, confirmation, biochemical, colorimetric, single concentration; inhibition, % at 20 µM; AID 624309, 2012; shares compounds with NadD inh; 2,000 compounds, 13% hits; purified S. aureus NadD, colorimetric enzyme assay; in the data active = inhibition mostly above about 42%, no sharp cut-off; inactive = mostly below about 42%
# The depositor's hits bear a star; · = not tested or not shown. Rows were chosen to be rich in hits. Some 2.9% of all compounds tested hit in one or more screens of this group.
SMILES,PfGluPho inh,NadD inh,APOBEC3G inh,A3A deaminase,Cardio protect,H9c2 TAG inh,NadD inh conf
COc1ccc2c(COC(=O)CC3Sc4ccccc4NC3=O)cc(=O)oc2c1 (stereo unspecified),3,7,0,9,15,·,·
Nc1cc(N)cc(Cc2ccccc2)c1,·,33*,·,·,-8,·,46
Cc1cccc(NS(=O)(=O)c2ccc3c(c2)Cc2cc(S(=O)(=O)Nc4cccc(C)c4C)ccc2-3)c1C,6,36*,·,·,-5,·,44
CCN(C(=O)COC(=O)CCS(=O)(=O)c1ccc(C)cc1)C1CCS(=O)(=O)C1 (stereo unspecified),-10,-5,-3,2,1,3,·
COc1ccc(/C=N/NC(=O)Cn2nc([N+](=O)[O-])cc2C)c(OC)c1OC,-9,-2,13,5,-3,1,·
COc1ccc(C)cc1-n1c(SCC(=O)Nc2cc(C)on2)nc2sc(C)c(C)c2c1=O,23,36*,-6,-7,10,22,35
COc1cccc(-c2c(C(=O)N/N=C/c3ccncc3)nnn2-c2nonc2N)c1,8,4,-6,-4,9,·,·
Cn1nc(C(=O)NCc2ccccc2Cl)c2c1-c1ccccc1S(=O)(=O)C2,-2,-4,-7,-4,7,·,·
CSc1ccc(NC(=O)CSc2nc3[nH]c(=O)cc(O)c3s2)cc1,-16,54*,4,19,2,-5,28
CCN1CCc2c(sc3c2c(NCc2ccco2)nc2nnnn23)C1,50,38*,11,4,6,-8,8
C/C(CCC12CC3CC(CC(C3)C1)C2)=N\NC(N)=S,2,34*,-2,-1,-10,·,44
Cc1[nH]c2ccccc2c1C(c1ccccn1)N1CCCC1 (stereo unspecified),-17,-7,-3,0,7,-6,·
COc1ccc2[nH]c3c(c2c1)CCN1C(=O)C(CC(=O)NCCCn2ccnc2)C[C@H](C(=O)N2CCCCC2)[C@@]31CCc1ccccc1 (stereo partly specified),-1,13,2,1,-3,-4,·
COc1ccc(Cl)cc1NC(=O)C(C)OC(=O)c1ccc(NS(=O)(=O)c2ccc3[nH]c(=O)[nH]c3c2)cc1 (stereo unspecified),-17,36*,-10,1,-2,·,31
Cc1ccc(Nc2nnc(C3C(=O)N(C)C4(C)CC3c3cc(Br)ccc3O4)s2)cc1 (stereo unspecified),16,28*,-8,-2,12,·,4
CC(C)Cn1c(-c2csc3ccccc23)n[nH]c1=S,17,34*,13,-2,-3,·,9
CCOC(=O)N1CCN(C(=O)c2ccc3c(c2)NC(=O)/C(=C\c2cccc(C)c2)S3)CC1,-4,-8,-2,-1,5,·,·
COc1ccc(N2C(=O)NC(NS(=O)(=O)c3ccccc3)(C(F)(F)F)C2=O)cc1 (stereo unspecified),-12,-3,-4,-4,9,-6,·
O=C1NC(=Nc2ccc(Cl)cc2)/C(=C/c2ccco2)S1,34,37*,-5,-4,-8,·,-1
CCOc1ccc(C(=O)N/N=C/c2ccc(-c3ccc(S(=O)(=O)Nc4ncccn4)cc3)o2)cc1,-13,33*,0,9,8,·,53*
COc1cc(/C=C(\C#N)C(=O)N2CCc3ccccc32)ccc1O,-4,-1,1,4,4,-11,·
O=c1c2ccccc2nc(/C=C/c2c[nH]c3ccccc23)n1-c1ccc([N+](=O)[O-])cc1,-11,40*,-4,-2,19,24,-1
COc1ccc(Nc2nc(-c3sc(N)nc3C)cs2)cc1,35,17,3,-2,1,4,·
COc1cc(C2c3c(c(C)c(C)oc3=O)Oc3c(C)c(C)oc(=O)c32)ccc1OS(=O)(=O)c1ccc(C)cc1,-5,32*,-2,3,27,11,2
O=C(COc1ccc(S(=O)(=O)N2CCOCC2)cc1Cl)NC1CCCCC1,-4,-9,10,2,8,19,·
SMILES,PfGluPho inh,NadD inh,APOBEC3G inh,A3A deaminase,Cardio protect,H9c2 TAG inh,NadD inh conf
CN[C@@H](CO)C(=O)NC[C@H]1O[C@@H](n2cnc3c(N)ncnc32)[C@H](O)[C@@H]1O,·,0,·,·,6,·,·
Cc1nnc(NC(=O)c2sc3nc(-c4cccs4)cc(C(F)(F)F)c3c2N)s1,-33,30*,-8,-4,0,·,-3
CCN1CCN(c2ccc(N3CCN(S(=O)(=O)c4ccc(C)c([N+](=O)[O-])c4)CC3)nn2)CC1,-3,-2,-3,3,2,-8,·
COc1ccc(/C=N/NC(=O)CCn2nc(C)cc2C)cc1O,0,-6,-6,-1,-4,8,·
COc1cccc(C(=O)Nc2nnc(Cc3ccc(OC)c(OC)c3)s2)c1,13,-3,0,-1,-5,-5,·
O=C(NCc1ccccc1)c1cccc2c1C(=O)c1ccc(/C=C/c3ccccc3)cc1S2(=O)=O,-8,34*,-1,4,6,-11,-6
C[C@@H]1CN([C@H](C)CO)S(=O)(=O)c2ccc(Br)cc2O[C@H]1CN(C)C(=O)C1CCCCC1,-10,4,·,·,2,-1,·
CC(C)CCNC(=O)c1cc(-c2ccco2)nc2ccccc12,8,-4,0,-1,14,-17,·
O=c1oc2ccccc2c(Nc2cccc3cccnc23)c1[N+](=O)[O-],-2,1,1,0,0,-4,·
CCC(C)(C)C1CCC2(CC1)NC(=S)N(c1ccccc1)N2 (stereo unspecified),6,-5,15,-3,7,-12,·
Cc1c([N+](=O)[O-])cc(N2C(=O)C=CC2=O)cc1[N+](=O)[O-],101*,42*,·,·,-20,7,57*
COc1ccc(Cl)cc1C(=O)NNC(=O)CNC(=O)c1ccco1,1,0,-2,0,9,6,·
CCn1nnnc1NCc1cccn1C,25,35*,-3,0,-2,24,22
